The values below come from PubChem BioAssay (Tox21).

The structures appear in SMILES notation. Values joined by “and” are separate entries in the source; they are usually repeats but may differ in a detail not shown here. Identical values can stand only once. Inconclusive results are not listed. A structure can be active in one record and inactive in another. Active and inactive are the calls of the source. Unless noted, calls come from the whole dose curve.

A short description of test [1]: Nuclear factor erythroid 2-related factor 2/antioxidant responsive element (Nrf2/ARE) small molecule agonists: qHTS cell viability counter screen in human keratinocytes (AID 1919968; active = well fitted cell-killing curve with a large enough effect in the repeat runs; note: nearly all actives have a fitted effect of over 55% in size). The gist of the method: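 Stably transfected HaCaT (KeratinoSens), 1,500/well. Test agents in DMSO were applied for 23 h, 37 C/5% CO2. CellTiter-Fluor was incubated 1 h before the fluorescence read.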
(In general: In qHTS, concentration-response curves come from the screen itself.)

A short description of test [2]: Nuclear factor erythroid 2-related factor 2/antioxidant responsive element (Nrf2/ARE) small molecule agonists: luciferase reporter gene qHTS assay in human keratinocytes (AID 1919969). Note: nearly all actives have a fitted effect of over 35% in size. Note: potency is the fitted concentration of half-maximal effect. In general terms: Reporter assays use an easily measured gene product as a stand-in for the process of interest.
For test [3], the target named is Gonadotropin-releasing hormone receptor (Homo sapiens) (UniProt P30968). The test is described as follows: Human gonadotropin-releasing hormone receptor (GnRHR) small molecule agonists, calcium flux assay in GnRHR-HEK293 cells (AID 1920063). Note: nearly all actives have a fitted effect of over 35% in size. Note: potency is the fitted concentration of half-maximal effect. Put shortly:
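Stable human GnRHR HEK293 line. 18 h plating, then calcium dye for 1 h at 37 C. Agonist-mode compound addition from DMSO stocks; fluorescence monitored 3 min.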
(Calcium assays in cells follow changes in intracellular calcium, usually with a dye or a luminescent sensor.)

A short description of test [4]: G protein-coupled receptor (GPCR) small molecule agonists, calcium flux assay: HEK293 wild type cell line counter screen (AID 1920065). Put shortly: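 Following 18 h incubation at 37 C/5% CO2, plates got calcium dye for 1 h; compounds, ATP or DMSO were then pinned in and fluorescence followed kinetically (480/540 nm).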
Test [5] can be described thus: p53 small molecule agonists, cell-based qHTS assay with human liver microsomes (AID 1963577).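 Note: p53 response element beta-lactamase reporter cells with liver microsomes plus NADPH.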 Put shortly:
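HLM-supplemented p53RE-bla reporter assay: 16 h compound exposure at 37 C, microsomes and NADPH each 0.5 mg/mL final, read by fluorescence intensity.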

Test [6] can be described thus: p53 small molecule agonists, cell-based qHTS assay with rat liver microsomes (AID 1963578). The gist of the method: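 Quantitative HTS of the Tox21 10K library: p53RE-bla cells, rat liver microsomes plus NADPH at 0.5 mg/mL final each, 16 h at 37 C, beta-lactamase fluorescence detection.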
Test [7] is described as follows: p53 small molecule agonists, cell-based qHTS assay with human liver microsomes: qHTS cell viability counter screen (AID 1963579). Note: nearly all actives have a fitted effect of over 45% in size. The gist of the method: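 Viability of p53RE-bla cells is measured as CellTiter-Glo luminescence following a 16 h, 37 C incubation with compound, liver microsomes from human donors and NADPH.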
Test [8] is described as follows: p53 small molecule agonists, cell-based qHTS assay with rat liver microsomes: qHTS cell viability counter screen (AID 1963580). Note: nearly all actives have a fitted effect of over 45% in size. Put shortly: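 Cytotoxicity counter screen: intracellular ATP measured by CellTiter-Glo luminescence in the same wells as the beta-lactamase reporter read, on HCT-116 p53RE-bla cells exposed 16 h at 37 C to compounds with rat liver microsomes and NADPH, each 0.5 mg/mL final.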

A short description of test [9]: p53 small molecule agonists, cell-based qHTS assay: qHTS cell viability counter screen (AID 1963581). Note: nearly all actives have a fitted effect of over 45% in size. The gist of the method: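 qHTS counter screen: 16 h compound exposure at 37 C of p53RE-bla HCT-116 cells (4,000 per well, seeded 5 h prior), cell viability by ATP luminescence.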
Test [10] can be described thus: p53 small molecule agonists, cell-based qHTS assay (AID 1963582; active = well fitted activation curve with a large enough effect in the signal ratio in the repeat runs, not every such curve was filed as active; the % refers to the signal ratio). Put shortly: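 Measured: fluorescence from cleaved LiveBLAzer substrate. System: p53RE-bla cells, 16 h compound treatment at 37 C, 2 h substrate step at room temperature.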
Test [11] deals with 5-hydroxytryptamine receptor 2A (Homo sapiens) (UniProt P28223). The test is described as follows: 5-hydroxytryptamine receptor 2A (HTR2A) small molecule antagonists, cell-based qHTS assay (AID 1963586). Note: nearly all actives have a fitted effect of over 45% in size. The gist of the method:
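CHO cells stably expressing human HTR2A were plated for 18 h at 37 C, then loaded with calcium dye for 1 h. Compounds were preincubated 5 min at room temperature before DOI (4 nM solution) was added. Kinetic fluorescence was read for 3 min.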

For test [12] the target is unchanged. Nature of the test: 5-hydroxytryptamine receptor 2A (HTR2A) small molecule agonists, cell-based qHTS assay (AID 1963587). Note: nearly all actives have a fitted effect of over 30% in size. Note: potency is the fitted concentration of half-maximal effect. Put shortly: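 CHO cells stably expressing human HTR2A, plated 18 h, loaded with calcium dye 1 h at 37 C. Agonist mode: compounds added and intracellular calcium fluorescence recorded kinetically for 2 min at 1 sec intervals.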
The target in test [13] is Muscarinic acetylcholine receptor M1 (Homo sapiens) (UniProt P11229). Nature of the test: Cholinergic receptor muscarinic 1 (CHRM1) small molecule antagonists, cell-based qHTS assay (AID 1963588). Note: nearly all actives have a fitted effect of over 40% in size. The gist of the method: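 Compounds were tested at 15 concentrations in three independent runs. Dye-loaded CHRM1-CHO cells were exposed 5 min at room temperature before stimulation by acetylcholine added at 50nM. Intracellular calcium was read kinetically on FDSS for 3 min.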

Test [14] shares this target. The test is described as follows: Cholinergic receptor muscarinic 1 (CHRM1) small molecule agonists, cell-based qHTS assay (AID 1963589). Note: nearly all actives have a fitted effect of over 35% in size. Note: potency is the fitted concentration of half-maximal effect. Put shortly: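 Kinetic fluorescence (1 s intervals) of calcium-sensitive dye in human M1 CHO cells after compound addition; cells pre-incubated 18 h at 37 C/5% CO2 and dye-loaded 1 h.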
The nature of test [15]: cAMP Responsive Elements (CRE) small molecule agonists, cell-based qHTS assay (AID 1963590). Put shortly:
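Test agents in DMSO were incubated 3 h at 37 C/5% CO2 with CRE-bla HEK 293T cells seeded 18 h earlier; LiveBLAzer B/G FRET substrate was added and read after 2 h at room temperature.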

Test [16] can be described thus: cAMP Responsive Elements (CRE) small molecule antagonists, cell-based qHTS assay (AID 1963591; active = well fitted inhibition curve with a large enough effect in the signal ratio in the repeat runs, not every such curve was filed as active; the % refers to the signal ratio). Put shortly:
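Reporter line CRE-bla HEK 293T in dialyzed-FBS DMEM; cells preincubated 18 h, treated 3 h with compound plus NKH477 (0.25 uM final); LiveBLAzer FRET, 2 h RT.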

In test [17] the target is Beta-2 adrenergic receptor (Homo sapiens) (UniProt P07550). The test is described as follows: Adrenergic beta2 receptor (ADRB2) small molecule antagonists, cell-based qHTS assay (AID 1963592). Note: series mostly up to about 92 µM; nearly all actives have a fitted effect of over 50% in size. Put shortly:
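Assay format: CHO-ADRB2 cells, 18-20hr seeding at 37C/5% CO2, then compound plus 1nM isoproterenol agonist mix for 0.5hr RT. Homogeneous time-resolved fluorescence cAMP detection after 1hr, expressed as 665/615 nm ratio.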

For test [18] the target is unchanged. The test is described as follows: Adrenergic beta2 receptor (ADRB2) small molecule agonists, cell-based qHTS assay (AID 1963593).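 Note: CHO cells stably overexpressing human ADRB2.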 Put shortly: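 CHO cells stably over-expressing ADRB2 were plated overnight at 37C, then dosed with compounds plus a stimulation mix containing 100uM IBMX and 25uM Ro-20-1724 for 0.5hr at room temperature. cAMP was measured by HTRF competition, 1hr.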

The target of test [19] is D(2) dopamine receptor (Homo sapiens) (UniProt P14416). The test is described as follows: Dopamine D2 receptor (DRD2) small molecule agonists, cell-based qHTS assay (AID 1963594). Note: nearly all actives have a fitted effect of over 35% in size. The gist of the method: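 HEK293 cells stably expressing human DRD2, pre-treated with PDE inhibitor Ro20-1724 (0.1 mM final) and compound 10 min at room temperature, then stimulated with NKH477 (200nM […]) for 30 min. cAMP read by HTRF (665/620 nm).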

For test [20] the target is unchanged. The test is described as follows: Dopamine D2 receptor (DRD2) small molecule antagonists, cell-based qHTS assay (AID 1963595; active = well fitted inhibition curve with a large enough effect in the signal ratio in the repeat runs, with a control signal flat; the % refers to the signal ratio). The gist of the method:
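Antagonist mode in DRD2-HEK293 cells: after compound addition with 0.1 mM Ro20-1724, cells received quinpirole (12 nM) and NKH477 (200 nM) for 30 min at room temperature; HTRF cAMP read after 1 h detection.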

Sequence of 5-hydroxytryptamine receptor 2A (Homo sapiens) (P28223 whole entry, looked up): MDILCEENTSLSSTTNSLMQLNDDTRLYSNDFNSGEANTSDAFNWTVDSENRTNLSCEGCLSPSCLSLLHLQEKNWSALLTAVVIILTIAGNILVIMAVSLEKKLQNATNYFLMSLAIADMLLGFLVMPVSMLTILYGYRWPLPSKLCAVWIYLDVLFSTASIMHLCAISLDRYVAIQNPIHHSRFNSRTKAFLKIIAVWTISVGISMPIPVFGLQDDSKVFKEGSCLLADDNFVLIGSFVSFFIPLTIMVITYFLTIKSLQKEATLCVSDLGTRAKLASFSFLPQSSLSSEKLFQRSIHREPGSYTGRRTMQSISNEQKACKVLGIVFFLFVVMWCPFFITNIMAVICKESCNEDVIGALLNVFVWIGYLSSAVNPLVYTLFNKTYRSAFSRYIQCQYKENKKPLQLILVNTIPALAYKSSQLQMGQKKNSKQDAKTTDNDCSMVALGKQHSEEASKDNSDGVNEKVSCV
Sequence of Muscarinic acetylcholine receptor M1 (Homo sapiens) (P11229 whole entry, looked up): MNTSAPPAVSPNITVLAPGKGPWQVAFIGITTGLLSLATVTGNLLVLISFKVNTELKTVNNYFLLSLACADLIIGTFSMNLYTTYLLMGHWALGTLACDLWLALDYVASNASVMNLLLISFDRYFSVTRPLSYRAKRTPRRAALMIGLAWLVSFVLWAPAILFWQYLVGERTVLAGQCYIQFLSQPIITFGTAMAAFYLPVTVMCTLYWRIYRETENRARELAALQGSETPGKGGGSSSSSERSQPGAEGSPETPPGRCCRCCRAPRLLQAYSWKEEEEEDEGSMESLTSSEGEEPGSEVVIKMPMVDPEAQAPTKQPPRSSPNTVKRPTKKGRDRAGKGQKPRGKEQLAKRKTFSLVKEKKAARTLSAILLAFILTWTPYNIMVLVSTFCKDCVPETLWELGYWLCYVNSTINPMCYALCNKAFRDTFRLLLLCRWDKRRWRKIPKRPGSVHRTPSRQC
Sequence of Beta-2 adrenergic receptor (Homo sapiens) (P07550 whole entry, looked up): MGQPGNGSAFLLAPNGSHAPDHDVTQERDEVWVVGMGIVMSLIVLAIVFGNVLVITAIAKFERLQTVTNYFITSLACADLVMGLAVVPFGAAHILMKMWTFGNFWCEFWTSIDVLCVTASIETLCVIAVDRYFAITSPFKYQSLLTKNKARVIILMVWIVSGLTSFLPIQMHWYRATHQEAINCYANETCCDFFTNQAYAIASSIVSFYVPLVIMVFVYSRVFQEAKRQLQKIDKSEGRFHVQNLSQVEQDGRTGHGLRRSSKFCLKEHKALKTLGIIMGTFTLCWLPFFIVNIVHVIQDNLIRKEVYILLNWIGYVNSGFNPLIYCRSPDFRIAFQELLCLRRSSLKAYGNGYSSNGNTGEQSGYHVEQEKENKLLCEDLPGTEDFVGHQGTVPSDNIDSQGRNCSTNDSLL
Sequence of Gonadotropin-releasing hormone receptor (Homo sapiens) (P30968 whole entry, looked up): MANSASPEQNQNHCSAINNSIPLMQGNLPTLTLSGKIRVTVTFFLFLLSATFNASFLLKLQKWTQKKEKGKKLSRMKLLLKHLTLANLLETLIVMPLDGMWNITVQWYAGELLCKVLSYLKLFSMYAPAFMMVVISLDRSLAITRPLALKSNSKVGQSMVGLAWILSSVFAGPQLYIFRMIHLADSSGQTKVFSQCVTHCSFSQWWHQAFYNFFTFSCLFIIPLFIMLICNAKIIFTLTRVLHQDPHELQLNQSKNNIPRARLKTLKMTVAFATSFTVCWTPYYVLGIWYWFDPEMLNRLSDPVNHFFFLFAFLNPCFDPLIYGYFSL
Sequence of D(2) dopamine receptor (Homo sapiens) (P14416 whole entry, looked up): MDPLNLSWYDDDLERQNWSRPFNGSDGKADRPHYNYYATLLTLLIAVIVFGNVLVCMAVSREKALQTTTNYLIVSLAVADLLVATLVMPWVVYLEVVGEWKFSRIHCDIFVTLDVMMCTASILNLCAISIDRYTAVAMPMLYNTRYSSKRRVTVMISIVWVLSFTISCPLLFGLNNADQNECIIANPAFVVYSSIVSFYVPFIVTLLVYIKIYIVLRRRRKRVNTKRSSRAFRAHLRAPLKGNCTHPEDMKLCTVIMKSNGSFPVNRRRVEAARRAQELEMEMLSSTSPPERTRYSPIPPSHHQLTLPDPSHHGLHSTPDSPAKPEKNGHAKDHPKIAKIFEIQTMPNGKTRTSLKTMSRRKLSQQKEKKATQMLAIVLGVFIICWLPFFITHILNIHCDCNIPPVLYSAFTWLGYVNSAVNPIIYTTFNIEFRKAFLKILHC

Regarding `COC(=O)c1ccc([N+](=O)[O-])cc1`, the Potency entry in [1], in test [2], in test [3], in [4], in [5] and in test [6] was “inactive” in each case. The Potency entry in test [7], in [8], in test [9], in test [10], in [11] and in test [12] was “inactive” each time. Besides, the Potency entry in [13], in test [14], in test [15], in [16], in test [17] and in test [18] was “inactive” in each case. Besides, the Potency result in test [19] and in test [20] was “inactive” each time.

`CC(Cl)COP(=O)(OCC(C)Cl)OCC(C)Cl` (stereo unspecified): the Potency result in [1], in test [2], in [3], in test [4], in test [5] and in test [6] was “inactive” throughout. The Potency entry in [7], in [8], in test [9], in [10], in test [11] and in [12] was “inactive” each time. Also, the Potency result in [13], in test [14], in test [15], in [16], in [17] and in test [18] was “inactive” in each case. The Potency result in test [19] and in test [20] was “inactive” in each case.

For the molecule `CC(C)(CCC(=O)O)C(=O)O`, the Potency result in test [1], in test [2], in [3], in test [4], in [5] and in test [6] was “inactive” in each case. Moreover, the Potency entry in test [7], in test [8], in test [9], in [10], in [11] and in test [12] was “inactive” throughout. Further, the Potency result in test [13], in test [14], in test [15], in test [16], in test [17] and in [19] was “inactive” throughout. In [20], the Potency entry was “inactive”.

As to `CC(=O)CC(=O)Nc1ccc2[nH]c(=O)[nH]c2c1`, the Potency entry in test [1], in [2], in test [3], in test [4], in [5] and in test [6] was “inactive” throughout. Besides, the Potency result in test [7], in test [8], in test [9], in [10], in test [11] and in test [12] was “inactive” each time. The Potency result in test [14], in test [16], in test [17], in test [18], in test [19] and in [20] was “inactive” each time.

Regarding `Nc1ccccc1N`, the Potency entry in [1], in test [4], in test [5], in test [6], in [7] and in test [8] was “inactive” each time. For the same molecule, the Potency result in test [9], in [10], in [11], in test [13], in test [17] and in [19] was “inactive” in each case. In addition, in [20], the Potency result was “inactive”. In addition, the Potency in test [2] is 31.4 µM (active) and 7.7 µM (active); in test [3] it was 35.5 µM (active); in [12], 50.1 µM (active) and 30.9 µM (active); in [14], 56.2 µM (active) and inactive.

For `C1CCC(SSC2CCCCC2)CC1`, the Potency result in [1], in test [2], in [3], in [4], in test [5] and in [6] was “inactive” each time. For the same molecule, the Potency entry in test [7], in [8], in [9], in test [10], in test [11] and in [12] was “inactive” each time. In addition, the Potency result in test [13], in test [14], in test [15], in test [16], in [17] and in test [19] was “inactive” throughout. The Potency entry in test [20] is “inactive”.

On to `CCNc1cc(O)ccc1C`, for which the Potency result in test [1], in test [2], in [3], in test [4], in test [5] and in test [6] was “inactive” in each case. In addition, the Potency entry in test [7], in [8], in test [9], in test [10], in test [11] and in test [12] was “inactive” each time. The Potency entry in test [13], in [15], in test [16], in [17], in test [18] and in [19] was “inactive” in each case.
